From PubChem
esBAF inh – Bmi1 luciferase reporter increase in mESCs, primary screen, esBAF inhibitor project, mouse ES cells, Bmi1 luciferase knock-in, single point; 350,000 compounds, 2% hits; reporter increase, % at 12.5 µM; 24 h; 100% = twice the neutral-well signal; in the data active means activation above about 40%; inconclusive means no clear call, values can overlap the other calls;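 further: 0% = median of the plate's neutral control wells and 100% = double that signal; a rise in the Bmi1 reporter signal indicates esBAF inhibition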
hgDAF12 agonist – H. glycines DAF-12 receptor agonists, primary screen, cell-based, luminescence, HEK293, GAL4 fusion, UAS-luciferase; 370,000 compounds, 1.8% hits; HEK293 GAL4-hgDAF12 UAS-luciferase reporter, agonist luminescence; normalized to butyrate control; activation, % at 6.8 µM;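 active means activation above a cutoff set at the mean of all screened compounds plus 3 SD, cut at about 10% in these data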;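 further: 0% = DMSO wells and 100% = sodium butyrate wells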
ssDAF12 agonist – S. stercoralis DAF-12 nuclear receptor activators, primary screen, cell-based, luminescence, HEK293, GRIP1 co-expression, lit1-tk-luc. HEK293 ssDAF-12/GRIP1 lit1-tk-luc reporter; % of 3 µM dafachronic acid response. 370,000 compounds, 1% hits. AID 652126, 2013. activation, % at 6.8 µM;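 active means activation above the mean over all tested compounds plus 3 SD, cut at about 0.9% in these data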;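 further: 0% = DMSO-only wells and 100% = 3 µM delta7-dafachronic acid wells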
Wnt act – Wnt/beta-catenin pathway activators, primary screen, cell-based, plate reader, single point; Wnt/beta-catenin reporter cell assay, activator; activation, % at 9.35 µM; 300,000 compounds, 1.2% hits; in the data active means activation above about 30%, passing the limit was not always enough; inconclusive means no clear call, values can overlap the other calls;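 further: 0% = neutral control wells and 100% = positive control wells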
hcDAF12 agonist – H. contortus DAF-12 nuclear receptor activators, primary screen, cell-based, luminescence, HEK293, lit1-tk-luc reporter | 370,000 compounds, 1.4% hits | activation, % at 6.8 µM | HEK293 hcDAF-12 lit1-tk-luc reporter; 0% DMSO, 100% Δ7-dafachronic acid;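 active means activation above the mean of all tested compounds plus 3 SD, cut at about 5.5% in these data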;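 further: 100% = response to 3 µM Δ7-dafachronic acid high control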
DAX1 inh – DAX1 (NR0B1) inhibitors on StAR promoter, primary screen, cell-based, luminescence, SF-1 (NR5A1), full-length DAX-1. HEK293T StAR-luciferase reporter, SF-1/DAX-1 repression relief. inhibition, % at 6.8 µM. 370,000 compounds, 1.1% hits. AID 652010, 2013;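 active means inhibition above the mean over all tested compounds plus 3 SD, cut at about 3.6% in these data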;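 further: 0% = DAX-1 cells with DMSO and 100% = cells lacking DAX-1 with DMSO; higher inhibition means more luminescence from relief of DAX-1 repression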
Active calls of the source: *; ? = inconclusive; . = no result given. Shown are actives, neighbours in structure and some others; about 4.2% of the full set was active somewhere.

SMILES	esBAF inh	hgDAF12 agonist	ssDAF12 agonist	Wnt act	hcDAF12 agonist	DAX1 inh
O=C(O)c1ccccc1/C=N/NC(=O)c1cc(-c2ccco2)nc2ccccc12	3	4	2.9*	0	3	0
CN1CCN(c2ccc(NC(=S)NC(=O)/C=C/c3ccco3)cc2)CC1	45*	7	0	0	2	0
O=C(O)COn1c(-c2ccc(Cl)cc2)nc2ccc(Cl)cc21	.	5	0	13	6.2*	1
COc1ccc(C/C(C)=N/NC(=S)Nc2ccc(Cl)cc2)cc1	-3	-1	-2	10	-2	0
Fc1ccc(OCc2nc3ccccc3s2)cc1	.	11*	1.1*	59*	6.2*	2
CSc1nnc(-c2ccccc2Cl)o1	21	1	-1	.	-1	0
O=C(Nc1ccc2c(c1)OCO2)c1cnn2cccnc12	-22	10	-1	16	5.7*	3
N#Cc1c(-c2ccccc2)ccnc1Oc1ccccc1	49*	1	-1	.	0	1
CCCOc1cccc(-c2nc3ccccc3c(=O)o2)c1	.	11*	0	27	5	3
COc1cccc(-c2ccc3c(c2)[C@@H]2[C@@H](CCN2C(=O)c2ccc4c(c2)OCO4)[C@H](CO)N3C)c1	2	.	.	.	.	.
COc1cc(C)ccc1OCCCOc1ccccc1Cl	71*	9	0	.	1	1
Cc1cc(=O)[nH]c(N/N=C/c2ccc(F)cc2)n1	1	0	1.3*	3	-1	0
COc1ccccc1-c1cnc2c(c1)C(=O)N([C@@H](C)CO)C[C@@H](C)[C@H](CN(C)C(C)=O)O2	-1	.	.	.	.	.
O=C(CCc1ccccc1)Nc1ccc(S(=O)(=O)Nc2nccs2)cc1	-6	2	0	-1	6.3*	0
C[C@@H]1CN([C@H](C)CO)C(=O)c2cc(NC(=O)Nc3ccc(F)cc3)ccc2O[C@H]1CN(C)S(=O)(=O)c1ccc(F)cc1	1	.	.	.	.	.
CC(C)C(=O)Nc1ccc2c(c1)C(=O)N(C)[C@@H]1CC[C@H](CC(=O)NCc3ccccc3F)O[C@@H]1CO2	4	.	.	.	.	.
Cc1oc(-c2ccccc2Cl)nc1CN1CCCCC1c1cccnc1 (stereo not given)	.	-2	-2	-1	1	0
Cc1nc2sc(C(=O)NC3CC3)c(N)c2c(C)c1Cl	.	8	0.9*	.	4	1
O=C(Oc1ccccc1/C=C\C(=O)c1cc2ccccc2o1)c1ccccc1	.	10	0	53*	6.2*	1
Cc1ccc(CNC(=O)c2cc3c(-c4ccc(Cl)cc4)nn(C)c3s2)o1	-8	0	1.6*	-2	5	0
N#Cc1ccccc1OCC(=O)N1N=C(c2cccs2)CC1c1ccco1 (stereo not given)	70*	3	-1	14	2	2
O=C(Nc1ccc(N2CCOCC2)c(Cl)c1)c1ccccc1F	103*	8	0	.	2	3.7*
COCC#Cc1ccc2c(c1)O[C@H](CN(C)S(=O)(=O)c1cccc(F)c1)[C@@H](C)CN([C@H](C)CO)S2(=O)=O	7	.	.	.	.	.
C[C@H]1CN([C@@H](C)CO)C(=O)c2cc(NC(=O)Cc3cn(C)c4ccccc34)ccc2O[C@H]1CN(C)Cc1ccc(C(=O)Nc2ccccc2N)cc1	-20	.	.	.	.	.
COc1cccc(C(=O)Nc2ccc3c(c2)OC[C@@H](C)N(C(C)=O)C[C@@H](C)[C@H](OC)CN(C)C3=O)c1	-3	.	.	.	.	.
SMILES	esBAF inh	hgDAF12 agonist	ssDAF12 agonist	Wnt act	hcDAF12 agonist	DAX1 inh
Cc1c(C(=O)NCc2ccccn2)oc2ccccc12	36	7	0	.	2	2
Cc1ccc(SCCC(=O)N2CCC(C(N)=O)CC2)cc1	11	-1	-1	5	1	0
O=C(CSc1nc2ccccc2[nH]1)c1ccco1	24	5	0	.	3	0
O=C(Nc1ncc(Cc2cccc(C(F)(F)F)c2)s1)C1CCCO1 (stereo not given)	31	9	-2	13	0	-1
NC(=O)c1cn(-c2ccccc2)nc1-c1cc2ccccc2oc1=O	1	0	-2	-4	-1	0
COc1ccc(C(=O)NNC(=O)c2ccncc2)cc1	.	0	-1	.	-4	0
O=C(NCc1ccccc1)C1=C[C@@H](c2ccc3c(c2)OCO3)C[C@@H](OCCCCO)O1	3	0	-2	-2	-2	0
O=C(Nc1ccc(F)c(F)c1)c1ccc2c(c1)OCO2	58*	6	-1	.	2	3
C[C@H]1CN([C@@H](C)CO)C(=O)Cc2cc(N(C)C)ccc2O[C@@H]1CN(C)CC1CC1	3	.	.	.	.	.
COc1cc(/C=N/N(c2ccccc2)c2ccccc2)ccc1O	-6	1	0	0	0	0
C[C@H]1CCCCO[C@H](CN(C)C(=O)Nc2cccc3ccccc23)[C@@H](C)CN([C@@H](C)CO)C(=O)c2cc(NS(=O)(=O)c3cn(C)cn3)ccc2O1	3	.	.	.	.	.
Cc1ccc2nc(-c3cccc(S(=O)(=O)N4CCCC4)c3)cn2c1	64*	2	-1	13	-1	-1
COc1ccc2nc(NC(=O)CN3CCOCC3)sc2c1	15	11*	-1	5	1	0
O=C(/C=C/c1ccc(F)cc1)NCCC1=CCCCC1	78*	9	-1	65*	2	1
Cc1ccc(SCc2cn3ccccc3n2)cc1	38	10	1	33*	2	1
C[C@@H]1CN([C@H](C)CO)C(=O)Cc2cc(NS(=O)(=O)c3cn(C)cn3)ccc2O[C@@H]1CN(C)Cc1ccncc1	0	.	.	.	.	.
CNC[C@H]1Oc2ncc(/C=C/c3ccccc3)cc2C(=O)N([C@@H](C)CO)C[C@H]1C	-24	.	.	.	.	.
Cc1ccc(SCCN2CCC(C(C)(C)C)CCC2=O)cc1 (stereo not given)	25	5	0	9	5	0
